Data on 9 molecules can be found in PubChem BioAssay (NCATS).

Assay [1] is described as follows: qHTS for Inhibitors of the Functional Ribonucleoprotein Complex (vRNP) of Lassa (LASV) Arenavirus: LASV Primary Screen - GLuc reporter signal (AID 1347082; calls by dose curve; tested in HEK293 reporter line; note: nearly all actives have a fitted effect of over 60% in size). The note with it: LASV minigenome vRNP, Gaussia luciferase reporter; series mostly up to 57.5 µM. For orientation: Quantitative high-throughput screening tests each substance at several concentrations.
The nature of assay [2]: qHTS for Inhibitors of the Functional Ribonucleoprotein Complex (vRNP) of Lassa (LASV) Arenavirus: Viability assay - alamar blue signal for LASV Primary Screen (AID 1347083; calls by dose curve; tested in HEK293 reporter line; note: nearly all actives have a fitted effect of over 80% in size). The note with it: cell viability, alamar blue fluorescence (LASV minigenome counter-screen); series mostly up to 57.5 µM.
Assay [3] is described as follows: qHTS for Inhibitors of the Functional Ribonucleoprotein Complex (vRNP) of Lymphocytic Choriomeningitis Arenaviruses (LCMV): Viability assay - alamar blue signal for LCMV Primary Screen (AID 1347085; calls by dose curve; tested in HEK293 reporter line; note: nearly all actives have a fitted effect of over 80% in size). The note with it: alamar blue viability counter-screen, LCMV vRNP screen cells; series mostly up to 57.5 µM.
The target in assay [4] is Nucleoprotein (Lymphocytic choriomeningitis virus (strain Armstrong)) (UniProt P09992). The assay can be described thus: qHTS for Inhibitors of the Functional Ribonucleoprotein Complex (vRNP) of Lymphocytic Choriomeningitis Arenaviruses (LCMV): LCMV Primary Screen - GLuc reporter signal (AID 1347086; calls by dose curve; note: nearly all actives have a fitted effect of over 70% in size). The following applies: LCMV minigenome vRNP cell assay, Gaussia luciferase reporter; series mostly up to 57.5 µM.
Nucleoprotein (Lymphocytic choriomeningitis virus (strain Armstrong)), sequence (P09992 whole entry, looked up): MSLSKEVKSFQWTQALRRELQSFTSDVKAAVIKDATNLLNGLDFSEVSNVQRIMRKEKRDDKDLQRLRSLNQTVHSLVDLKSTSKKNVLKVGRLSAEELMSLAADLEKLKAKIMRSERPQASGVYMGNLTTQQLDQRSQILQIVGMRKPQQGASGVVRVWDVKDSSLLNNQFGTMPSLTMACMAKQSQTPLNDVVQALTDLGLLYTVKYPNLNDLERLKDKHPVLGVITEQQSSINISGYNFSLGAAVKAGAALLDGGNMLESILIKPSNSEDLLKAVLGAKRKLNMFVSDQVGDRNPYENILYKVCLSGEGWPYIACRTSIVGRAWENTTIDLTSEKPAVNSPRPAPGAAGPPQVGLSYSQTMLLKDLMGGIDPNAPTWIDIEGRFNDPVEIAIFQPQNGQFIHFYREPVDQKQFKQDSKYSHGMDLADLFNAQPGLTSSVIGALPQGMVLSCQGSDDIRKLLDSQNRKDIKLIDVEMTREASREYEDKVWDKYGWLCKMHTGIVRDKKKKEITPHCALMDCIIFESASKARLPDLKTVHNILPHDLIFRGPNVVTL

The nature of assay [5]: qHTS of pediatric cancer cell lines to identify multiple opportunities for drug repurposing: Primary screen for TC32 cells (AID 1347089). Note: nearly all actives have a fitted effect of over 60% in size. The note with it: TC32 Ewing sarcoma viability, CellTiter-Glo luminescence, 48 h; series mostly up to 45.8 µM. An outline of the steps: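 qHTS, TC32, 48 h drug treatment, CellTiter-Glo luminescence as a proxy for metabolically active cells; primary top concentration 46 µM (MIPE 11-pt, NPC 8-pt); confirmatory 11-pt.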

Assay [6] in a line: qHTS of pediatric cancer cell lines to identify multiple opportunities for drug repurposing: Primary screen for DAOY cells (AID 1347090). Note: nearly all actives have a fitted effect of over 55% in size. The note with it: DAOY medulloblastoma viability, CellTiter-Glo luminescence, 48 h; series mostly up to 46 µM. An outline of the steps: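 Eight- or eleven-point concentration series, 48 h treatment at 37 degrees C in growth media; readout CellTiter-Glo luminescence. Potency and efficacy were taken from the concentration-response curves.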

Results filed as inconclusive are left out. Activity calls are given as the source filed them. Unless noted, calls come from the whole dose curve; as a rule, active = well fitted cell-killing curve with a large enough effect; inconclusive = small, poorly fitted or top-dose-only effect; inactive = flat fitted curve, though single readings scatter.
Potency is the fitted concentration of half-maximal effect.

In the case of `O=C(Nc1ccccc1-c1ccc(Cl)cc1)c1cccnc1Cl`, the Potency result in assay [1], in assay [2], in assay [3], in assay [4], in assay [5] and in assay [6] was “inactive” throughout.
As to `COC1=CC(C)=C[C@@H](C)[C@@H](O)[C@@H](C)CC(C)=CC=C[C@H](OC)[C@H]([C@@H](C)[C@@H](O)[C@H](C)[C@@]2(O)C[C@@H](O)[C@H](C)[C@@H](C(C)C)O2)OC1=O`, the Potency was 109 nM (active) in assay [1]; 76.9 nM (active) in assay [2]; 34.3 nM (active) in assay [3]; 48.5 nM (active) in assay [4]; 330 nM (active) in assay [5]; 2.3 nM (active) in assay [6].
For the molecule `CCC1(CCC(C)C)C(=O)NC(=O)NC1=O`, the Potency result in assay [1], in assay [2], in assay [3], in assay [4], in assay [5] and in assay [6] was “inactive” each time.
Take `COCCOCCO`: the Potency entry in assay [1], in assay [2], in assay [3], in assay [4], in assay [5] and in assay [6] was “inactive” each time.
`Cc1ccc(Cl)c(O)c1`: the Potency result in assay [1], in assay [2], in assay [3], in assay [4], in assay [5] and in assay [6] was “inactive” in each case.
As to `Nc1c(Cl)c(Cl)c(Cl)c(Cl)c1Cl`, the Potency result in assay [1], in assay [2], in assay [3], in assay [4], in assay [5] and in assay [6] was “inactive” in each case.
As for `O=S(=O)(O)C(F)(F)C(F)(F)C(F)(F)C(F)(F)F`, the Potency result in assay [1], in assay [2], in assay [3], in assay [4], in assay [5] and in assay [6] was “inactive” each time.
`Fc1cc(Br)ccc1CBr`: the Potency entry in assay [1], in assay [2], in assay [3], in assay [4], in assay [5] and in assay [6] was “inactive” throughout.
For `N#C[C@H](O[C@@H]1O[C@H](CO[C@@H]2O[C@H](CO)[C@H](O)[C@H](O)[C@H]2O)[C@H](O)[C@H](O)[C@H]1O)c1ccccc1`, the Potency in assay [1] was 17200 nM (active); in assay [2], 19300 nM (active); in assay [3], 38500 nM (active); in assay [4], 24300 nM (active); in assay [6] it was 23500 nM (active). Besides, in assay [5], the Potency result is “inactive”.
